Test results reported in PubChem BioAssay (EPA / NIEHS).
Where “and” joins values, the source holds several entries; their conditions need not be identical. Equal entries are not always repeated. Results filed as inconclusive are left out. Some compounds were tested as several samples or in several runs, with calls that do not always agree. Calls of active or inactive are those of the source. The calls were made as follows, unless noted: active = hit-call score of the fitted dose curve at least 0.9, where 1 is the maximum; inconclusive = response in the unintended direction; inactive = score below 0.9.

How the values were obtained:
[1] = ATG_TGFb_CIS: Attagene CIS-FACTORIAL HepG2 Assay for human Transforming Growth Factor (TGF) (AID 2282967; active = hit-call score of the fitted dose curve at least 0.9, where 1 is the maximum; inactive = score below 0.9); settings: HepG2 Attagene CIS TGFb reporter, mRNA transcription; actives raise or lower the signal
Method in brief: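 Endogenous TGFB1-linked transcription factor activity read as reporter mRNA via RT-PCR and capillary electrophoresis, 24 h after dosing transiently transfected HepG2 cells. Gain or loss of signal fitted relative to DMSO.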

[2] = biological target: X-box-binding protein 1 (Homo sapiens) (UniProt P17861); assay: ATG_Xbp1_CIS: Attagene CIS-FACTORIAL HepG2 Assay for human X-box Binding Protein 1 (XBP1) (AID 2282972; active = hit-call score of the fitted dose curve at least 0.9, where 1 is the maximum; inactive = score below 0.9); settings: HepG2 XBP1 cis-element reporter, Attagene multiplex; actives raise or lower the signal
Method in brief: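 Multiplexed cis-reporter readout in transfected HepG2 liver cells. Exposure lasted 24 hours. Activity in either direction was fitted against DMSO as negative control and baseline.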

[3] = biological target: Oxysterols receptor LXR-beta (Homo sapiens) (UniProt P55055); assay: ATG_LXRb_TRANS: Attagene TRANS-FACTORIAL HepG2 Assay for human Liver X Receptor beta (LXRb) (AID 2282981); settings: HepG2 Attagene TRANS GAL4-LXRb reporter, mRNA
Method in brief: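 Liver-derived HepG2 cells transfected with Gal4-responsive reporters were dosed for 24 h. Activation was scored as rise in reporter mRNA, by RT-PCR and capillary electrophoresis, above DMSO baseline.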

[4] = ATG_M_06_TRANS: Attagene TRANS-FACTORIAL HepG2 Assay for M06 Transcription Factor (Internal Marker) (AID 2282983); settings: HepG2 Attagene TRANS M06 internal marker reporter
Method in brief: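 mRNA levels of a reporter transcript, quantified as FAM fluorescence on capillary electrophoresis, served as readout. HepG2 cells expressing exogenous GAL4-chimera reporter constructs were exposed for 24 h. Gain of signal over DMSO was evaluated.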

[5] = ATG_M_32_TRANS: Attagene TRANS-FACTORIAL HepG2 Assay for M32 Transcription Factor (Internal Marker) (AID 2282984); settings: HepG2 Attagene TRANS M32 internal marker reporter
Method in brief: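 Fluorescence-detected mRNA induction, HepG2 liver cells, 24 h after dosing. Multiple GAL4-UAS reporter units introduced by transient transfection; background-control endpoint analysed for gain of signal against DMSO.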

[6] = biological target: Transcriptional activator Myb (Homo sapiens) (UniProt P10242); assay: ATG_Myb_CIS: Attagene CIS-FACTORIAL HepG2 Assay for human Myeloblastosis (Myb) Proto-Oncogene Transcription Factor (AID 2282986; active = hit-call score of the fitted dose curve at least 0.9, where 1 is the maximum; inactive = score below 0.9); settings: HepG2 Attagene CIS-FACTORIAL Myb reporter transcription; actives raise or lower the signal
Method in brief: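 HepG2 cells were transiently transfected with cis-regulated multiple reporter transcription units reflecting endogenous Myb activity, then exposed to compound for 24 hours. Reporter mRNA was measured by RT-PCR with capillary electrophoresis; bidirectional fitting versus DMSO baseline.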

[7] = biological target: Nuclear respiratory factor 1 (Homo sapiens) (UniProt Q16656); assay: ATG_NRF1_CIS: Attagene CIS-FACTORIAL HepG2 Assay for human Nuclear Respiratory Factor 1 (NRF1) Orphan Gene (AID 2282987; active = hit-call score of the fitted dose curve at least 0.9, where 1 is the maximum; inactive = score below 0.9); settings: HepG2 NRF1 cis-element reporter, Attagene multiplex; actives raise or lower the signal
Method in brief: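 HepG2 cells transiently transfected with multiple reporter transcription units under cis-regulatory promoter control, so endogenous transcription-factor activity is read. After 24 h compound exposure, reporter mRNA quantified by RT-PCR, fluorescent labelling, HpaI digestion and capillary electrophoresis; bidirectional fitting versus DMSO.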

[8] = biological target: Nuclear receptor subfamily 4 group A member 2 (Homo sapiens) (UniProt P43354); assay: ATG_NURR1_TRANS: Attagene TRANS-FACTORIAL HepG2 Assay for human Nuclear Receptor Related Protein 1 (NURR1) (AID 2282985); settings: HepG2 Attagene TRANS reporter, mRNA readout
Method in brief: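 Chimeric NR-Gal4 proteins were expressed in human HepG2 cells bearing GAL4-UAS reporter units, and induced reporter mRNA was quantified 24 h post-dosing by RT-PCR and capillary electrophoresis.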

[9] = biological target: Bile acid receptor (Homo sapiens) (UniProt Q96RI1); assay: ATG_FXR_TRANS: Attagene TRANS-FACTORIAL HepG2 Assay for Farnesoid X Receptor (FXR) (AID 2282979); settings: HepG2 Attagene TRANS FXR-GAL4 reporter transcription;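 also: hits raise reporter mRNA above DMSO so AC50 marks FXR activation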
Method in brief: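 HepG2 cells were transiently transfected with GAL4-UAS reporters driven by chimeric NR-Gal4 proteins and dosed for 24 h. Reporter mRNA was quantified by RT-PCR, fluorescent labelling, HpaI digestion and capillary electrophoresis, with gain of signal scored versus DMSO.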

[10] = biological target: Oxysterols receptor LXR-alpha (Homo sapiens) (UniProt Q13133); assay: ATG_LXRa_TRANS: Attagene TRANS-FACTORIAL HepG2 Assay for human Liver X Receptor alpha (LXRa) (AID 2282980); settings: HepG2 Attagene TRANS reporter, LXRa transactivation
Method in brief: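 HepG2 cells transiently transfected with GAL4-UAS reporter units for chimeric NR-Gal4 proteins, exposed to chemicals for 24 h. Reporter mRNA quantified by RT-PCR and capillary electrophoresis; gain of signal fitted relative to DMSO.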

[11] = biological target: Hepatocyte nuclear factor 4-alpha (Homo sapiens) (UniProt P41235); assay: ATG_HNF4a_TRANS: Attagene TRANS-FACTORIAL HepG2 Assay for human Hepatocyte Nuclear Factor 4 alpha (HNF4a) (AID 2282982); settings: HepG2 HNF4a transactivation reporter, mRNA readout
Method in brief: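 Using HepG2 liver cells transfected with GAL4-UAS reporter units, chemical-induced mRNA increases were assessed after 24 hours. Fluorescent RT-PCR fragments were separated by capillary electrophoresis and compared with DMSO negative controls.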

[12] = ATG_M_19_TRANS: Attagene TRANS-FACTORIAL HepG2 Assay for M19 Transcription Factor (Internal Marker) (AID 2282974); settings: HepG2 Attagene TRANS-FACTORIAL M19 internal marker reporter
Method in brief: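 HepG2 cells transiently transfected with multiple GAL4-UAS reporter transcription units were exposed to chemicals for 24 h. Reporter mRNA was read by RT-PCR, 6-FAM primer extension, HpaI digestion and capillary electrophoresis; gain of signal fitted relative to DMSO.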

[13] = ATG_GAL4_TRANS: Attagene TRANS-FACTORIAL HepG2 Assay for GAL4 (Internal Marker) (AID 2282976); settings: HepG2 Attagene TRANS GAL4 internal marker reporter
Method in brief: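 Background-control readout: GAL4-UAS reporter transcript in transiently transfected HepG2 cells after 24 h compound exposure. Measured by RT-PCR, 6-FAM primer extension, HpaI digest and capillary electrophoresis; gain-of-signal fit versus DMSO.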

[14] = biological target: Estrogen receptor (Homo sapiens) (UniProt P03372); assay: ATG_ERa_TRANS: Attagene TRANS-FACTORIAL HepG2 Assay for human Estrogen Receptor alpha (ERa) (AID 2282970); settings: HepG2 Attagene TRANS ERa GAL4 reporter, mRNA
Method in brief: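 Gal4-fusion ERa transactivation, measured as reporter transcript level in transiently transfected HepG2 cells. Exposure 24 h; RT-PCR plus capillary electrophoresis with fluorescence detection.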

[15] = biological target: Glucocorticoid receptor (Homo sapiens) (UniProt P04150); assay: ATG_GR_TRANS: Attagene TRANS-FACTORIAL HepG2 Assay for human Glucocorticoid Receptor (GR) (AID 2282978); settings: HepG2 Attagene TRANS GR reporter, mRNA transcription;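 also: activators score as hits since higher reporter transcript over DMSO is fitted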
Method in brief: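 HepG2 cells transiently transfected with multiplexed reporter units in which chimeric NR-GAL4 proteins drive GAL4-UAS reporters; 24 h compound exposure. Reporter mRNA measured by RT-PCR, 6-FAM labelling, HpaI digestion and capillary electrophoresis; gain-of-signal fitted versus DMSO.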

[16] = biological target: Nuclear receptor subfamily 1 group I member 3 (Homo sapiens) (UniProt Q14994); assay: ATG_CAR_TRANS: Attagene TRANS-FACTORIAL HepG2 Assay for human Constitutive Androstane Receptor (CAR) (AID 2282969); settings: HepG2 Attagene TRANS-FACTORIAL CAR reporter;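 also: activators raise reporter mRNA above DMSO so AC50 marks induction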
Method in brief: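 Steps: transient transfection of HepG2 with multiple GAL4-UAS reporter units; 24 h compound incubation; RNA isolation, RT-PCR, 6-FAM primer extension, HpaI digest; capillary electrophoresis. Gain-of-signal relative to DMSO negative control.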

[17] = biological target: Androgen receptor (Homo sapiens) (UniProt P10275); assay: ATG_AR_TRANS: Attagene TRANS-FACTORIAL HepG2 Assay for human Androgen Receptor (AR) (AID 2282973); settings: HepG2 Attagene TRANS-FACTORIAL AR reporter transcription
Method in brief: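 HepG2 cells transiently transfected with AR-Gal4 chimera and GAL4-UAS reporter units; chemical exposure 24 h. Reporter mRNA quantified by RT-PCR with fluorescent labelling and capillary electrophoresis; gain-of-signal fitted against DMSO.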

[18] = biological target: Steroid hormone receptor ERR1 (Homo sapiens) (UniProt P11474); assay: ATG_ERRa_TRANS: Attagene TRANS-FACTORIAL HepG2 Assay for human Estrogen-Related Receptor alpha (ERRa) (AID 2282971); settings: HepG2 Attagene TRANS reporter, ERRa transactivation
Method in brief: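 HepG2 cells transiently transfected with GAL4-UAS reporter units and chimeric NR-Gal4 constructs; after 24 hour compound incubation, reporter mRNA quantified by RT-PCR, fluorescent labelling and capillary electrophoresis, gain of signal versus DMSO.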

Measured: AC50

Chain of Steroid hormone receptor ERR1 (Homo sapiens) (P11474 whole entry, looked up, the tested form may be a part): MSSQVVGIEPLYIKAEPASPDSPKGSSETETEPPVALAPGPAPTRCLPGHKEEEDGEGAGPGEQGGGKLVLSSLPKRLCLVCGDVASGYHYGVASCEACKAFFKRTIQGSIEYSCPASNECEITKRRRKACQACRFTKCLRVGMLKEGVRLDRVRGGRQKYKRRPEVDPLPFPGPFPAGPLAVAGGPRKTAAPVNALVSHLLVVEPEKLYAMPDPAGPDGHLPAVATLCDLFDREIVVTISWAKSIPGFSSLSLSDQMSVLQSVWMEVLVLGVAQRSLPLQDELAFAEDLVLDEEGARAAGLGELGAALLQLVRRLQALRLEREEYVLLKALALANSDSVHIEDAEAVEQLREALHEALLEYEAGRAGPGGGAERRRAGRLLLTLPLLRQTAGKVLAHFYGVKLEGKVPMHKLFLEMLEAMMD
Chain of Nuclear respiratory factor 1 (Homo sapiens) (Q16656 whole entry, looked up): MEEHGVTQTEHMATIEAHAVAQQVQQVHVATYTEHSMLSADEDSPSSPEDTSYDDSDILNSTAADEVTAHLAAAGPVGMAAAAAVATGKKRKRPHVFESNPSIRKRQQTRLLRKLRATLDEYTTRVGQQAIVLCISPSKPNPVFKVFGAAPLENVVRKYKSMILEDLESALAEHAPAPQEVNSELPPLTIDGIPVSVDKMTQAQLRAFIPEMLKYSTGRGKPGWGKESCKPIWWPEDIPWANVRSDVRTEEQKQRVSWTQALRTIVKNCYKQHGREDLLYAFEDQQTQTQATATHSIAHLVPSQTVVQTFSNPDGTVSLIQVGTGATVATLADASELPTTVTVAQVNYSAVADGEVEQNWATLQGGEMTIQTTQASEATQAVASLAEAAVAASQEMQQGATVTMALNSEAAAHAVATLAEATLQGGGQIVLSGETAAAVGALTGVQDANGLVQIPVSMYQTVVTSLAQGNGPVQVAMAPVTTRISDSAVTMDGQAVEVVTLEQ
Chain of Oxysterols receptor LXR-alpha (Homo sapiens) (Q13133 whole entry, looked up, the tested form may be a part): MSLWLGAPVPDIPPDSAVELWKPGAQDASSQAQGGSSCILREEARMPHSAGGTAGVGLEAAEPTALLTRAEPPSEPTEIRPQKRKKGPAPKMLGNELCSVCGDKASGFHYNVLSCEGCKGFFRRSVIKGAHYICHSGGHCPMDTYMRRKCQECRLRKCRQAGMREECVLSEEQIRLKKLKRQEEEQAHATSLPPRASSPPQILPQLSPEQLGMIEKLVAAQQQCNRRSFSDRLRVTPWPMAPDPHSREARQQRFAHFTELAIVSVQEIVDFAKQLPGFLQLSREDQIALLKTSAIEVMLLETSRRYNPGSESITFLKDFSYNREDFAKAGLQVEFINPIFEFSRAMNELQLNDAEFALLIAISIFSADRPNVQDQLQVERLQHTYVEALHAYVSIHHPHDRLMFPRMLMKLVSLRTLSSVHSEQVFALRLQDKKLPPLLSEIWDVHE
Chain of Androgen receptor (Homo sapiens) (P10275 whole entry, looked up, the tested form may be a part): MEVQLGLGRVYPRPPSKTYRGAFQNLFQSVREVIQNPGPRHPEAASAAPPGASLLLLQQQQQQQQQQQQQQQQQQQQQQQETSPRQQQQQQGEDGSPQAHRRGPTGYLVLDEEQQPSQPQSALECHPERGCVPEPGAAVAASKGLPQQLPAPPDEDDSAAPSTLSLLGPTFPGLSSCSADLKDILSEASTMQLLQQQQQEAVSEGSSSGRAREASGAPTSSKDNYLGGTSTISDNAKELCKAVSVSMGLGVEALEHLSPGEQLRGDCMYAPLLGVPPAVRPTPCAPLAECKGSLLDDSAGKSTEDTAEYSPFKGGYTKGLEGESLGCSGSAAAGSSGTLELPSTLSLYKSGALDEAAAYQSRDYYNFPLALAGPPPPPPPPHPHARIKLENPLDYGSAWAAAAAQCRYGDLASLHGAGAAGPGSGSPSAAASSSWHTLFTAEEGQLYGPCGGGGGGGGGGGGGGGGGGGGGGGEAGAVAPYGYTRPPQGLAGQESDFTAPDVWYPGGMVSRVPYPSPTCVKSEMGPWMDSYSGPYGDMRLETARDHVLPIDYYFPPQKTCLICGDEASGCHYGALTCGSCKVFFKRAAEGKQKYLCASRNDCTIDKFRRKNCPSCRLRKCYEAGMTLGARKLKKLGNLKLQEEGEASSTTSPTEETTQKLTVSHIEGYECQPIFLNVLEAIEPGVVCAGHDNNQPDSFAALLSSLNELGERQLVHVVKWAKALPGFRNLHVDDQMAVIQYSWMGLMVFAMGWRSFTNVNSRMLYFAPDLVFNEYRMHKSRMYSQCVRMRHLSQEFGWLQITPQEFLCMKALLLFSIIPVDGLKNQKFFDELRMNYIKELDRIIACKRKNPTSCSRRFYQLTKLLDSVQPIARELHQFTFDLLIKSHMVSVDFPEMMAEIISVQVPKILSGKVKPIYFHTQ
Chain of Bile acid receptor (Homo sapiens) (Q96RI1 whole entry, looked up, the tested form may be a part): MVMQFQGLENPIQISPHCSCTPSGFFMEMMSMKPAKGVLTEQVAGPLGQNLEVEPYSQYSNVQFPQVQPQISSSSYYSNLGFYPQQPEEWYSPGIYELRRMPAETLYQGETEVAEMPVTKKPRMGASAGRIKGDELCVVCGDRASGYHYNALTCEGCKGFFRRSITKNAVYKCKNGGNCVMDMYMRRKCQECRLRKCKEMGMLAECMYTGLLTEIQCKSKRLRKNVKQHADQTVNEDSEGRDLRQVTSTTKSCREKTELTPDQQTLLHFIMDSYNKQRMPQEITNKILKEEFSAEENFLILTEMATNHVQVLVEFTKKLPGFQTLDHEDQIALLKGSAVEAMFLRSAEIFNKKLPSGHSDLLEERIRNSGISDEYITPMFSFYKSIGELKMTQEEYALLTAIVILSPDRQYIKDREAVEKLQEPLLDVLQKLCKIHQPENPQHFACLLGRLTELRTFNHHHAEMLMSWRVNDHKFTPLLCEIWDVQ
Chain of Oxysterols receptor LXR-beta (Homo sapiens) (P55055 whole entry, looked up, the tested form may be a part): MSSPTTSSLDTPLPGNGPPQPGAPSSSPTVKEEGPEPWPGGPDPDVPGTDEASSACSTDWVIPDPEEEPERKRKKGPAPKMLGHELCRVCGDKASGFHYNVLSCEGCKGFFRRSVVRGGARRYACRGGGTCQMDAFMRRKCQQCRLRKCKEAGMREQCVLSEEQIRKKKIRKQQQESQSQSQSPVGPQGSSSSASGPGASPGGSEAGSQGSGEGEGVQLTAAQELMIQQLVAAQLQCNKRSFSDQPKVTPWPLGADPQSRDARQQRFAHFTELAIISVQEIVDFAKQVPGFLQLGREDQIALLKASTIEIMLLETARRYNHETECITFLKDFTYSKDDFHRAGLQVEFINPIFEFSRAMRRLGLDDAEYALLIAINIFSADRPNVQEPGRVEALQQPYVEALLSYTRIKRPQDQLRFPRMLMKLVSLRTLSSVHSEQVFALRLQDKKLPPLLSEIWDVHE
Chain of Hepatocyte nuclear factor 4-alpha (Homo sapiens) (P41235 whole entry, looked up, the tested form may be a part): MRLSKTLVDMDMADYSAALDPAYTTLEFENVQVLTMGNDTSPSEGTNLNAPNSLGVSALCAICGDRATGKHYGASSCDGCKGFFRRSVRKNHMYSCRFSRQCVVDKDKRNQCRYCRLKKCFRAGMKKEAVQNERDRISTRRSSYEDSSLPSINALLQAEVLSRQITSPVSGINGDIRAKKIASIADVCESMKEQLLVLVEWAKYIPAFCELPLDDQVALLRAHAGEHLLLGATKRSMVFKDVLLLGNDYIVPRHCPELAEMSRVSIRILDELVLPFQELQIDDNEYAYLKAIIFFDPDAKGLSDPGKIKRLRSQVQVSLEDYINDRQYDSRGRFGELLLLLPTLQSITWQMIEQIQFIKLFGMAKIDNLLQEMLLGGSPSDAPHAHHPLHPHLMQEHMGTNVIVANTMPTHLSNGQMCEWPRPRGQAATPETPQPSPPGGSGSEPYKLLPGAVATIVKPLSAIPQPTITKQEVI
Chain of Glucocorticoid receptor (Homo sapiens) (P04150 whole entry, looked up, the tested form may be a part): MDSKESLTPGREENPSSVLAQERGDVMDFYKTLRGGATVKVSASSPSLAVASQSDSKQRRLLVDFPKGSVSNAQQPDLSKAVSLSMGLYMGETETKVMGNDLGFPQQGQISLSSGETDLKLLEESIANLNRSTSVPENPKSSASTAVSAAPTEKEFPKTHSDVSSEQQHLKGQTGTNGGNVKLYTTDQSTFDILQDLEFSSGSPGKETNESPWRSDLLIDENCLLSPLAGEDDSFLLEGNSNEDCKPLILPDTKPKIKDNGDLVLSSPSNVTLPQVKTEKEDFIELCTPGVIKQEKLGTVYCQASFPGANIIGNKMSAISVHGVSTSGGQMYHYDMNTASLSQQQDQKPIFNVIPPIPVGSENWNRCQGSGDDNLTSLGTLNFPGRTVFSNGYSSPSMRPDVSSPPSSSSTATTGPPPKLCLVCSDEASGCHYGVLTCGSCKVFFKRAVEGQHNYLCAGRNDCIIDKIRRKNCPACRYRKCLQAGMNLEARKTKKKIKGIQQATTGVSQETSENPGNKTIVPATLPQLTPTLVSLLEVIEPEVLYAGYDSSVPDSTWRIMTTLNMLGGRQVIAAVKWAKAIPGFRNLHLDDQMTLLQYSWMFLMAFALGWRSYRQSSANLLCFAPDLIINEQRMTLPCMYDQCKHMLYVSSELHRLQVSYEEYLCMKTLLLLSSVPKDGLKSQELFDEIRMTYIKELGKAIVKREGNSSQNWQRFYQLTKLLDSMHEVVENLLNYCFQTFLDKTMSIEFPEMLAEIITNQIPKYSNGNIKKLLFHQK
Chain of X-box-binding protein 1 (Homo sapiens) (P17861 whole entry, looked up): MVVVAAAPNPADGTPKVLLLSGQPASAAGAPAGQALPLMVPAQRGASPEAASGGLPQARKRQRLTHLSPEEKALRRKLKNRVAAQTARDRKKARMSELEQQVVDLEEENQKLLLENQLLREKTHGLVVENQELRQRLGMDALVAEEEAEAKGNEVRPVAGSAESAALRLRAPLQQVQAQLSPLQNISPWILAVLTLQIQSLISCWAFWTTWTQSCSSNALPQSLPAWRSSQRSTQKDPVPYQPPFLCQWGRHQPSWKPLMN

CC(C)OC(=O)Nc1ccccc1
inactive: [1] | [2] | [3] | [4] | [5] | [6] | [7]

CCOP(=O)(CN(CCO)CCO)OCC
inactive: [1] | [2] | [3] | [4] | [5] | [8] | [6] | [7]

C[C@@H]1C[C@@H]([C@H](O)CC2CC(=O)NC(=O)C2)C(=O)[C@@H](C)C1
inactive: [2] | [9] | [10] | [3] | [11] | [4] | [5] | [8] | [6] | [7]
active: [2] 89.5 µM

O=C(O)C(Cl)(Cl)Cl
inactive: [1] | [2] | [12] | [13] | [10] | [3] | [11] | [4] | [5] | [8] | [6] | [7]

N#CCc1ccc(Cl)cc1
inactive: [1] | [14] | [2] | [13] | [15] | [10] | [4] | [6] | [7]

N#Cc1ccccn1
inactive: [1] | [16] | [2] | [13] | [10] | [3] | [11] | [4] | [5] | [8] | [7]

O=CC=O
inactive: [1] | [14] | [2] | [17] | [15] | [11] | [4] | [7]

COP(=O)(OC)O/C(=C\Cl)c1cc(Cl)c(Cl)cc1Cl
inactive: [1] | [2] | [17] | [12] | [9] | [4] | [5]
active: [14] 5.86 µM | [8] 115 µM | [6] 170 µM | [7] 66.2 µM

O=[N+]([O-])c1ccc(O)c([N+](=O)[O-])c1
inactive: [1] | [18] | [2] | [10] | [3] | [4] | [6] | [7]

CCOP(=S)(OCC)SCCS(=O)(=O)CC
inactive: [1] | [14] | [18] | [2] | [12] | [15] | [9] | [10] | [3] | [6] | [7]

CCNc1nc(NC(C)(C)C)nc(SC)n1
inactive: [1] | [14] | [2] | [15] | [9] | [10] | [3] | [4] | [5] | [8] | [6] | [7]

O=[N+]([O-])c1c(Cl)c(Cl)cc(Cl)c1Cl
inactive: [1] | [14] | [2] | [12] | [5] | [7]

CCC(C)c1cccc(C(C)CC)c1O (stereo not drawn)
inactive: [1] | [2] | [9] | [3] | [11] | [4] | [5] | [6] | [7]
active: [14] 24.4 µM | [10] 14.3 µM | [8] 33.4 µM

Cn1sc(Cl)cc1=O
inactive: [1] | [14] | [2] | [13] | [4] | [5] | [7]

CC1CN1P(=O)(N1CC1C)N1CC1C (stereo not drawn)
inactive: [1] | [16] | [2] | [10] | [11] | [4] | [6] | [7]

CC(C#N)CCC#N (stereo not drawn)
inactive: [1] | [18] | [2] | [12] | [3] | [11] | [4] | [8] | [7]

O=C1C2(Cl)C3(Cl)C4(Cl)C(Cl)(Cl)C5(Cl)C3(Cl)C1(Cl)C5(Cl)C24Cl (stereo not drawn)
inactive: [1] | [18] | [2] | [17] | [12] | [13] | [15] | [9] | [10] | [3] | [11] | [4] | [5] | [8] | [6] | [7]
active: [2] 15.9 µM | [9] 4.29 µM and 8.79 µM and 10.4 µM | [8] 18.9 µM

C[C@H]1CCCC(=O)CCC/C=C/c2cc(O)cc(O)c2C(=O)O1
active: [14] 0.00409 µM | [7] 39.4 µM
inactive: [1] | [2] | [17] | [10] | [11] | [4] | [8]
